The target of the first assay is RFX3. As to the kind of experiment: pooled miR-30 sensor sort-seq; sequence = guide strand. The settings on record: shRNA.
Sequence AATTTGACAACAGTCGACCTTC returned a sensor-assay potency score (higher = more potent) of 0.318.
For TAAATCACCAAACTCGCCCATG, the sensor-assay potency score (higher = more potent) was -0.686.
TTGTTGTACTGGTACTTGCTGT came in with a sensor-assay potency score (higher = more potent) of -0.28.
On to TTAAGTGTTGTAAAAATCCTTC, for which the sensor-assay potency score (higher = more potent) is -0.411.
Turning to TAGAATTTGACAACAGTCGACC, the sensor-assay potency score (higher = more potent) was -0.732.
Regarding TTGTTGTTCGGATTGCTCCATT, the sensor-assay potency score (higher = more potent) is -0.745.
For TTCTAGTCTCTGAACCATGTTG, the sensor-assay potency score (higher = more potent) was -0.714.
TTGACAACAGTCGACCTTCAGG returned a sensor-assay potency score (higher = more potent) of -0.926.
TTGAAGATTCACAACAACGTCC came in with a sensor-assay potency score (higher = more potent) of 0.274.
Turning to TTGGTATAGACAGTATCGCTTC, the sensor-assay potency score (higher = more potent) was -0.105.
Consider TAAATTTTCAACTTAAGCCCAA, for which the sensor-assay potency score (higher = more potent) came out at 0.019.
TACACCAAGACTAACAATCAAC registered a sensor-assay potency score (higher = more potent) of -1.04.

A further assay has as its target RGS13. Described as above. The note with it: shRNA.
With TAGTCTCTCTTGTCGAACTGTC, the sensor-assay potency score (higher = more potent) was -0.609.
On the same count and under the same terms, the figure for TTAAATTTTCAAAAGACTGGGC is -0.0917; for ATAGTCTCTCTTGTCGAACTGT it is -0.257.
For the sequence TTGAATATTCTCGTCACTGTGC, the sensor-assay potency score (higher = more potent) turned out to be 0.436.
On the same count and under the same terms, the figure for TAGGTTTCACATGCCATCCAGA is -0.935.
Regarding TCTGACTTTAGAAATCTGGGGT, the sensor-assay potency score (higher = more potent) turned out to be 0.865.
Regarding TTCCTGATGATAGTCTCTCTTG, the sensor-assay potency score (higher = more potent) is -0.749.
TTAATGAACATAATAGTAGGAA gave a sensor-assay potency score (higher = more potent) of 0.19.
Same read-out and setting: the figure for TTTTGGTACATTTCTGACTTTA is -0.566; for ATGATAGTCTCTCTTGTCGAAC it is -1.51; for TTAATTGAACTACATAGGCTTG it is -0.858.
Regarding TAGAAATTCTGCTCCACCGTGA, the sensor-assay potency score (higher = more potent) was 0.617.

In the next assay the target is RGS6. Described as above. The note with it: shRNA.
With TAAACTTTCAGCCACTTTGGAC, the sensor-assay potency score (higher = more potent) is -0.804.
As to TCTGTCTTGTCTTTTTTCCGGT, the sensor-assay potency score (higher = more potent) was 0.0231.
In turn, TAATCTGCCAGTTCCAGCCTTG displayed a sensor-assay potency score (higher = more potent) of -0.407.
Sequence TTTTCAAACAATGTCTGTCGAT displayed a sensor-assay potency score (higher = more potent) of -0.396.
The sequence TCAAACGTCGACATTTTCGGAT had a sensor-assay potency score (higher = more potent) of -0.513.
Turning to TTTCAAACAATGTCTGTCGATC, the sensor-assay potency score (higher = more potent) was -0.513.
The sequence TTGTCATCTTGCATCTTTGTAA displayed a sensor-assay potency score (higher = more potent) of -0.676.
Sequence TTTGACACACACACACAGGGAA registered a sensor-assay potency score (higher = more potent) of 0.653.
Same read-out and setting: the figure for TTGGCTGAGTACATGCACCGGG is 0.473.
On to TAATCTCAAGTGATAGTCGTGA, for which the sensor-assay potency score (higher = more potent) was determined as 0.294.
On the same count and under the same terms, the figure for TTATTTTGCATTGTCCTCTTAC is -0.243; for TTCTGCTTCATAATCTGCCAGT it is -0.422.

(Values after the OligoGym collection.)
Further: reference of the scale not given here.
